# An excerpt weighted towards active compounds, which were near 3.3% of everything screened.
# MITF TRPM1 HTS – MITF TRPM1 promoter activation in melanoma cells. SK-MEL-5 TRPM1-promoter luciferase, 24 h; % of positive control, neutral wells = 0. activation, % at 12.5 µM. hit rate 0.75% among 300,000. AID 588334;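 active = mean activation of at least 80% with every replicate also reaching 80%; inconclusive = mean reaches 80% but some replicate falls short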;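 note: 0% = neutral control wells and 100% = parthenolide positive control wells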
# C2C12 statin – protects C2C12 myotubes from simvastatin toxicity | ATP luminescence, 48 h; scaled: DMSO 0, geranylgeraniol control 100 | rescue of ATP level, % at 7.49 µM | hit rate 0.78% among 330,000;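 active = mean ATP rescue above about 67%, or every replicate alone reaching that limit, limit read from the data, passing the limit was not always enough; inconclusive = no clear call, values can overlap the other calls; inactive = mean under the limit and some replicate under it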;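 note: myotubes were challenged with 10 µM simvastatin during compound exposure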
# Wnt bcat act – Wnt/beta-catenin pathway activation. activation, % at 9.35 µM. hit rate 1.2% among 300,000. Wnt/beta-catenin reporter cell assay, activator, plate reader; in the data active = activation above about 30%, passing the limit was not always enough; inconclusive = no clear call, values can overlap the other calls;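 note: 0% = neutral control wells and 100% = positive control wells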
# esBAF inh – blocks esBAF chromatin remodeling in mouse ES cells. Bmi1-luciferase knock-in reporter, 24 h; 100% = twice the neutral-well signal. reporter increase, % at 12.5 µM. hit rate 2% among 350,000; in the data active = activation above about 40%; inconclusive = no clear call, values can overlap the other calls;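 note: 0% = median of the plate's neutral control wells and 100% = double that signal; a rise in the Bmi1 reporter signal indicates esBAF inhibition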
# GAA850 FXN act – activators of GAA850 frataxin (FXN) promoter; hit rate 0.56% among 360,000; HEK293 lucGAA850 FXN promoter luciferase reporter, 24 h; percent of 10 µM SAHA response; AID 540364; activation, % at 6 µM;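 active = activation above the average of all compounds screened plus 3 SD, cutoff fixed separately per campaign, cut at about 7.5% in these data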;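 note: 0% = DMSO wells and 100% = 10 µM SAHA wells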
# GAA30 counter – GAA30 FXN promoter activation counter-screen. shares compounds with GAA850 FXN act. HEK293 lucGAA30 FXN promoter luciferase, 24 h; DMSO = 0%, 5 µM ipriflavone = 100%. activation, % at 6 µM. hit rate 66% among 1,900. AID 588350;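 active = mean activation above the mean of solvent-only control wells plus 3 SD, cut at about 22% in these data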;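 note: counterscreen of GAA850 promoter hits where activity marks nonselective or luminescence artifacts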
# GAA850 confirm – GAA850 FXN promoter activation confirmation; shares compounds with GAA850 FXN act; HEK293 lucGAA850 FXN promoter luciferase reporter, 24 h; 100% = activation by SAHA; activation, % at 6 µM; hit rate 86% among 1,900; AID 588351;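 active = mean activation above a set limit taken from the primary screen, cut at about 8% in these data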;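 note: 0% = DMSO wells and 100% = 10 µM SAHA wells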
# Starred values were filed as active, the others as inactive; ? = inconclusive; · = not tested or not shown.
SMILES,MITF TRPM1 HTS,C2C12 statin,Wnt bcat act,esBAF inh,GAA850 FXN act,GAA30 counter,GAA850 confirm
C[C@H](CO)N1C[C@H](C)[C@@H](CN(C)C(=O)Nc2ccc(F)cc2)OCCCC[C@H](C)Oc2ccc(NC(=O)Nc3ccc(F)cc3)cc2C1=O,·,·,·,8.5,·,·,·
CSc1ccc(-c2nnn(Cc3ccc(Br)cc3)n2)cc1,·,16.1,2.3,30.8,1.0,·,·
O=C(NCC[C@H]1CC[C@@H](NC(=O)c2cccnc2)[C@H](CO)O1)Nc1ccc(C(F)(F)F)cc1,·,-13.4,·,-1.6,·,·,·
Oc1ccc(/C=N/Nc2ccc(C(F)(F)F)cn2)c(O)c1,-1.5,·,4.9,·,3.5,·,·
COc1ccc(NC(=O)Nc2ccc3c(c2)C(=O)N([C@@H](C)CO)C[C@@H](C)[C@H](CN(C)C(=O)Nc2ccc(OC)cc2)O3)cc1,·,-17.1,·,6.8,·,·,·
CC1CN(c2ccc(Oc3ccccc3)cc2)c2nc3c(c(=O)n(CC(N)=O)c(=O)n3C)n2C1 (stereo not given),7.9,·,-1.8,4.1,18.0*,2.5,2.1
Cc1cc(-c2ccc(N3CCOCC3)cc2)nc2ccccc12,34.9,·,·,·,8.0*,129.9*,50.3*
C[C@@H]1CN([C@H](C)CO)S(=O)(=O)c2ccc(C3=CCCCC3)cc2O[C@H]1CN(C)Cc1ccccn1,·,-158.9,·,-9.0,·,·,·
COc1cccc(-c2ccc3n(c2=O)C[C@H]2[C@H](CO)[C@@H](C(=O)N4CCOCC4)N[C@@H]32)c1,·,3.7,·,0.6,·,·,·
O=C(CCN1CCCCC1)NCC[C@@H]1CC[C@H](NC(=O)c2ccc(F)cc2)[C@@H](CO)O1,·,2.5,·,-5.4,·,·,·
O=C(Nc1ccc(Cl)cc1)C1CCCCN1S(=O)(=O)c1ccccc1 (stereo not given),·,11.9,-3.1,15.3,7.9*,24.1*,8.3*
COc1cccc(NC(=O)c2cnn(-c3ccccc3)c2C)c1,·,-48.3,21.0,7.4,1.9,·,·
CC1CCN(S(=O)(=O)c2cccc(C(=O)NCc3cccs3)c2)CC1,-13.4,-6.8,·,-8.5,0.0,·,·
CC1CN(c2cc(=O)n(-c3ccccc3)c(=O)[nH]2)CC(C)O1 (stereo not given),-8.8,-1.9,0.3,1.4,8.1*,16.5,6.4
COc1ccc(NC(=O)N(C)C[C@H]2Oc3ccc(NS(C)(=O)=O)cc3CC(=O)N([C@@H](C)CO)C[C@@H]2C)cc1,·,-8.3,·,1.4,·,·,·
Cc1ccc(NC(=O)NC(=S)NC(=O)c2ccccc2)cc1,21.1,·,4.1,·,8.2*,55.9*,23.9*
O=C1C=CC(O)C2(CO)OC12 (stereo not given),·,-240.0,-4.4,2.7,11.7*,-1.1,12.2*
O=C(NC1CCCCC1)C(c1cccs1)N(C(=O)Cc1c[nH]c2ccccc12)c1ccc(F)cc1 (stereo not given),·,4.5,-4.9,3.7,10.2*,12.7,6.5
O=c1c2ccccc2nc(-c2ccco2)n1Cc1ccccc1,96.3*,1.0,·,51.7*,8.2*,107.4*,27.9*
C/C=C/c1ccc2c(c1)O[C@@H](CN(C)Cc1ccccn1)[C@@H](C)CN([C@H](C)CO)S2(=O)=O,·,4.1,·,-3.2,·,·,·
CCOC(=O)N(C)C[C@H]1OCc2ccccc2-c2ccccc2C(=O)N([C@@H](C)CO)C[C@H]1C,·,5.6,·,-2.0,·,·,·
Oc1ccc(-c2cn3ccccc3n2)cc1O,63.6,-27.0,22.7,5.4,8.9*,109.3*,33.4*
CCOC(=O)c1ccc(N/C=C/C(=O)c2ccc(OC)c(OC)c2)cc1,-2.1,12.4,·,11.9,-0.7,·,·
Oc1ccc(/C=N/N2CCCCC2)cc1O,27.4,4.9,-2.3,-8.5,12.3*,54.9*,28.4*
Cc1nc2nc(-c3ccccc3)nn2c(C)c1C,25.7,12.9,3.3,37.4,7.6*,115.2*,40.8*
SMILES,MITF TRPM1 HTS,C2C12 statin,Wnt bcat act,esBAF inh,GAA850 FXN act,GAA30 counter,GAA850 confirm
CC1CCCC(C)N1/N=C/c1ccc(O)c(O)c1 (stereo not given),-7.8,7.9,-1.4,-0.6,0.2,·,·
CN(C)CCCNc1oc(-c2ccc(Cl)cc2)nc1C#N,22.5,-10.0,·,12.3,3.1,·,·
OCC1CCCN(C(=S)Nc2ccc(Oc3ccccc3)cc2)C1 (stereo not given),53.3,-10.3,8.7,82.1*,10.8*,105.4*,34.2*
CC1CCCCC1NC(=O)c1ccc2c(c1)OCCO2 (stereo not given),44.7,1.1,29.2,33.0,0.9,·,·
Cc1ccn2cc(-c3ccc(O)c(O)c3)nc2c1,0.4,-26.3,26.8,-52.0,11.0*,127.2*,47.7*
CC(=O)Nc1cccc(OCC(=O)Nc2sccc2C(N)=O)c1,66.0,2.0,?,19.6,9.8*,109.1*,35.7*
O=C(C1CC1)N1C[C@H]2[C@@H](c3ccccc31)[C@H](CO)N2Cc1ccccc1Cl,·,-6.1,·,-6.2,·,·,·
CCOC(=O)c1ccc(NS(=O)(=O)CC)cc1,-0.4,·,·,·,-1.3,·,·
CCC(=O)Nc1ccc2c(c1)OC[C@@H](C)N(C(=O)Cc1cccnc1)C[C@@H](C)[C@H](OC)CN(C)C2=O,·,16.5,·,1.3,·,·,·
CC/C(=C\C1CCCCC1)C(NP(=O)(c1ccccc1)c1ccccc1)c1ccccc1 (stereo not given),-17.2,12.6,-12.3,-10.8,13.2*,29.7*,18.6*
CC(C)NC(=O)N1C[C@@H]2[C@H](c3ccccc31)[C@@H](CO)N2C(=O)c1ccccc1F,·,-9.5,·,-1.7,·,·,·
CC[C@@]12C(=O)N(c3cccc(Br)c3)C(=O)N1[C@H](c1ccc(Cl)cc1)[C@@H]1C(=O)N(C3CCCCC3)C(=O)[C@@H]12,1.2,4.4,-12.8,8.1,10.6*,6.4,14.6*
Nc1ccc(-c2cc(N)n(-c3ccccc3)n2)cc1,54.7,-4.9,·,32.3,3.2,·,·
COc1ccc(N=c2oc3cc(O)ccc3cc2C(=O)NCC2CCCO2)c(OC)c1 (stereo not given),·,-26.5,2.0,11.7,9.7*,5.4,17.8*
COc1ccc(NC(=O)Cc2csc(NC(=O)Nc3ccccc3OC)n2)cc1,·,7.0,-1.8,-2.9,-2.3,·,·
C=CCNc1nc2c(c(=O)n(C)c(=O)n2C)n1Cc1ccc(F)cc1,-13.4,27.3,-3.1,-17.6,10.7*,-4.2,0.7
N#C/C(=C/c1ccc(O)c(O)c1)c1nc2ccccc2[nH]1,37.1,-7.8,4.4,56.8*,9.2*,101.9*,38.6*

# Compound activity from PubChem BioAssay.
